Assay results as given in PubChem BioAssay (NCATS).
Records with an inconclusive call do not appear. Calls of active or inactive are those of the source. Unless noted, the call rests on the fitted dose curve; in most records, active means well fitted curve in either direction with a large enough effect (not every such curve was filed as active); inconclusive means small, poorly fitted or top-dose-only effect, or another doubt; inactive means flat fitted curve, though single readings scatter.

Tests used:
[1] = AP1 Signaling Pathway (AID 357); conditions: ME-180 AP-1-bla reporter, EGF-induced, beta-lactamase ratio, 5 h; at 17.2 µM (top of the series) unless noted;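 further: ME-180 reporter cells stimulated with EGF at its EC50 level; on the % scale 0 is the no-effect control and ±100 the full control effect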
How it was run: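 First, ME-180 AP-1-bla cells were cultured overnight at 37 °C in low-serum Opti-MEM. Next, titrated compounds with EC50 EGF were incubated 5 hours. Finally, CCF4 was added for 2.5 hours and the 460/530 nm ratio recorded.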

[2] = NFAT Signaling Pathway (AID 444); conditions: Jurkat NFAT-bla M1, carbachol, beta-lactamase ratio, 5 h; at 17.2 µM (top of the series) unless noted;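 further: carbachol stimulus at about its EC50 of 1 µM final; on the % scale 0 is the no-effect control and ±100 the full control effect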
How it was run: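 Jurkat cells with NFAT-driven β-lactamase reporter and co-expressed M1 receptor, stimulated with carbachol (final 1 uM, ~EC50), compound titration, 5 h at 37 °C. CCF4 loaded 1 h at RT; 460/530 nm ratio gave %activity and AC50.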

[3] = Stat Signaling Pathway (AID 446); conditions: ME-180 (cervical carcinoma) SIE beta-lactamase reporter, IL-6 stimulated, 5 h; at 17.2 µM (top of the series) unless noted;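 further: ME-180 cervical cancer cells given 40 pM IL-6 alongside compound; SIE-controlled beta-lactamase reporter measured as 460/530 nm FRET emission ratio; on the % scale 0 is the no-effect control and ±100 the full control effect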
How it was run: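 Emission at 460 and 530 nm (excitation 405 nm) reports SIE-controlled beta-lactamase in ME-180 cells. Cells received compound with 40 pM IL-6 for 5 hrs at 37 C; data scaled between 300 pM IL-6 and 125 nM JAK-inhibitor controls.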

[4] = target: Glucocorticoid receptor (Homo sapiens) (UniProt P04150); assay: GR-GFP Redistribution (AID 450;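 active means compounds whose dose series gives a full or clear partial fitted curve of increased nuclear translocation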; further: potency means the concentration at half of the fitted maximal effect)
Sequence of Glucocorticoid receptor (Homo sapiens) (P04150 whole entry, looked up): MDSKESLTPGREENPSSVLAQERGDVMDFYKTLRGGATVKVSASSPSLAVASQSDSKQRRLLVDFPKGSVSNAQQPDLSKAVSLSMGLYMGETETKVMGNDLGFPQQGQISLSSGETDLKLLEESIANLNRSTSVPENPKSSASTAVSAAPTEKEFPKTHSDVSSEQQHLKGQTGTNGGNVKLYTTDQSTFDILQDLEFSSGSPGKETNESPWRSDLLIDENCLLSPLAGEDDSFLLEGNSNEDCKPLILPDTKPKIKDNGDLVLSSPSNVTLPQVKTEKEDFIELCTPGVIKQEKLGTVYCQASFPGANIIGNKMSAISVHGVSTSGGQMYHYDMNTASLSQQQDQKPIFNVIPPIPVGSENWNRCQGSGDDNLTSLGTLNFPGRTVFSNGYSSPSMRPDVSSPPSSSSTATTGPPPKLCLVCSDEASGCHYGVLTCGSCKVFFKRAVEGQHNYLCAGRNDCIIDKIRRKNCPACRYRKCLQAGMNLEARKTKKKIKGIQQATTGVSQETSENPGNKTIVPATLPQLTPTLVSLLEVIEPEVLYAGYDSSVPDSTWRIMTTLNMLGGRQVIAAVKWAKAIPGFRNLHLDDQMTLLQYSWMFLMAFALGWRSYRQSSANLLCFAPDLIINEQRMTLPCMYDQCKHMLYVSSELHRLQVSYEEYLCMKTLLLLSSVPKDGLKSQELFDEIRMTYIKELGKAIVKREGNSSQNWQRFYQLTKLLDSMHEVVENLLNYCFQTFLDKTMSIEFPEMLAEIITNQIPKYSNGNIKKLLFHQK

CCCCc1nc2n[nH]c(N)c2c2c1CCCC2
inactive: activity change, negative = inhibition [1] 20.3% | activity change, negative = inhibition [2] 1.99% | activity, negative = inhibition [3] 7.03% | Potency [4] > 20.6 µM

C=COC(=O)CSc1nc(-c2cccs2)ccc1C#N
inactive: activity change, negative = inhibition [1] 4.27% | activity change, negative = inhibition [2] -19.4% | activity, negative = inhibition [3] 12.2% | Potency [4] > 20.6 µM

Cc1cc(=O)oc(C)c1C(=O)NCCc1ccccc1
inactive: activity change, negative = inhibition [1] 8.18% | activity change, negative = inhibition [2] -8.25% | activity, negative = inhibition [3] 14.6% | Potency [4] > 20.6 µM

CCOC(=O)C1CCN(C(C)=C2C(=O)c3ccccc3C2=O)CC1
inactive: activity change, negative = inhibition [1] 2.67% | activity change, negative = inhibition [2] 4.7% | activity, negative = inhibition [3] 1.52% | Potency [4]

CCc1cc(=O)oc2cc(C)c(CN3CCCCC3)c(O)c12
inactive: activity change, negative = inhibition [1] 7.78% | activity change, negative = inhibition [2] -13.9% | activity, negative = inhibition [3] -6.86% | Potency [4] > 20.6 µM

CCOC(=O)c1ccc(NC(=O)Cn2nnc3ccccc32)cc1
inactive: activity change, negative = inhibition [1] -12.4% | activity change, negative = inhibition [2] 12.9% | activity, negative = inhibition [3] -15% | Potency [4] > 20.6 µM

O=C(O)c1ccc(C2CCCCC2)cn1
inactive: activity change, negative = inhibition [1] 12.7% | activity change, negative = inhibition [2] -13.3% | activity, negative = inhibition [3] 15.1% | Potency [4] > 20.6 µM

CCOC(=O)c1c(C)n(C)c2ccc(OC)c(NC(=O)CN3CCC4(CC3)OCCO4)c12
inactive: activity change, negative = inhibition [1] -3.92% | activity change, negative = inhibition [2] 1.31% | activity, negative = inhibition [3] 3.03% | Potency [4] > 20.6 µM

CCOc1cccc(C2C(C#N)=C(N)Oc3cc(C)oc(=O)c32)c1OCC (stereo not drawn)
inactive: activity change, negative = inhibition [1] -17.6% | activity change, negative = inhibition [2] 9.73% | activity, negative = inhibition [3] -12.7% | Potency [4] > 20.6 µM

Cc1cc(=O)oc(C)c1C(=O)NCCC1=CCCCC1
inactive: activity change, negative = inhibition [1] 12.2% | activity change, negative = inhibition [2] -27.5% | activity, negative = inhibition [3] 2.06% | Potency [4] > 20.6 µM

COCc1cc(=O)[nH]c(Nc2nc3ccccc3o2)n1
inactive: activity change, negative = inhibition [1] 20.9% | activity change, negative = inhibition [2] -12.8% | activity, negative = inhibition [3] 1.07% | Potency [4] > 20.6 µM

COc1ccc(/C(O)=C2\C(=O)C(=O)N(c3cc(C)on3)C2c2cccc(OC)c2OC)cc1C (stereo not drawn)
inactive: activity change, negative = inhibition [1] -5.37% | activity change, negative = inhibition [2] 6.15% | activity, negative = inhibition [3] -17.9% | Potency [4] > 20.6 µM

COc1ccc(/C(O)=C2/C(=O)C(=O)N(CCCN(C)C)C2c2ccccc2)cc1Cl (stereo not drawn)
inactive: activity change, negative = inhibition [1] 8.68% | activity change, negative = inhibition [2] -3.88% | activity, negative = inhibition [3] 12.1% | Potency [4] > 20.6 µM

CCN(CC)C(=O)CN(C#N)c1nc(NC(C)C)nc(NC(C)C)n1
inactive: activity change, negative = inhibition [1] 4.86% | activity change, negative = inhibition [2] -0.753% | activity, negative = inhibition [3] 8.05% | Potency [4] > 20.6 µM

CC(C)c1ccc(O)c(N)c1
inactive: activity change, negative = inhibition [1] -2.33% | activity change, negative = inhibition [2] 12.3% | activity, negative = inhibition [3] 2.34% | Potency [4] > 20.6 µM

COc1ccc(OC)c(C2C(C(=O)c3ccco3)=C(O)C(=O)N2CCCN2CCOCC2)c1 (stereo not drawn)
inactive: activity change, negative = inhibition [1] 11.5% | activity change, negative = inhibition [2] 0.311% | activity, negative = inhibition [3] -6.98% | Potency [4] > 20.6 µM

C/C=C/c1ccccc1OCc1ccc(C(=O)O)o1
inactive: activity change, negative = inhibition [1] -6.57% | activity change, negative = inhibition [2] -2.78% | activity, negative = inhibition [3] -2.17% | Potency [4] > 20.6 µM

CN(C)c1nc2n(c(=S)n1)CCS2
inactive: activity change, negative = inhibition [1] 11.5% | activity change, negative = inhibition [2] 3.88% | activity, negative = inhibition [3] -7.31% | Potency [4] > 20.6 µM

CC1(C)Cc2c(c(-c3ccccc3)nc(N3CCCC3)c2C(N)=O)CO1
inactive: activity change, negative = inhibition [1] 0.989% | activity change, negative = inhibition [2] -18.8% | activity, negative = inhibition [3] 0.41% | Potency [4] > 20.6 µM

O=C1C(=O)N(CCCn2ccnc2)C(c2ccccn2)/C1=C(/O)c1ccccc1 (stereo not drawn)
inactive: activity change, negative = inhibition [1] 15.8% | activity change, negative = inhibition [2] 6.66% | activity, negative = inhibition [3] -2.92% | Potency [4] > 20.6 µM

CCCCCOc1ccc(C(=O)NCC(=O)NCC(=O)OCC)cc1
inactive: activity change, negative = inhibition [1] -2.64% | activity change, negative = inhibition [2] -2.75% | activity, negative = inhibition [3] -0.468% | Potency [4] > 20.6 µM

O=C(CCN1CCc2ccccc21)c1ccc2c(c1)OCCO2
inactive: activity change, negative = inhibition [1] 7.14% | activity change, negative = inhibition [2] -15.2% | activity, negative = inhibition [3] 2.96% | Potency [4] > 20.6 µM

CC1(C)Cc2c(C#N)c(SCc3nc4ccccc4[nH]3)nc(N3CCOCC3)c2CO1
inactive: activity change, negative = inhibition [1] -22.7% | activity change, negative = inhibition [2] 8.62% | activity, negative = inhibition [3] -16.1% | Potency [4] > 20.6 µM

COC(=O)Sc1nc(N2CCOCC2)c2c(c1C#N)CC(C)(C)OC2
inactive: activity change, negative = inhibition [1] -17.4% | activity change, negative = inhibition [2] -7.69% | activity, negative = inhibition [3] -18.3% | Potency [4] > 20.6 µM

CCCOc1cccc(C2/C(=C(/O)c3ccccc3)C(=O)C(=O)N2CCN(C)C)c1 (stereo not drawn)
inactive: activity change, negative = inhibition [1] 5.11% | activity change, negative = inhibition [2] 24.1% | activity, negative = inhibition [3] 0.936% | Potency [4] > 20.6 µM

CCOc1ccc(C2C(C#N)=C(N)SC(N)=C2C#N)cc1OC
inactive: activity change, negative = inhibition [1] 0.186% | activity change, negative = inhibition [2] 10.8% | activity, negative = inhibition [3] -5.25% | Potency [4] > 20.6 µM

CC(C)C1Cc2c(sc3c2c(=O)n(-c2ccccc2)c2nncn32)CO1 (stereo not drawn)
inactive: activity change, negative = inhibition [1] -6.58% | activity change, negative = inhibition [2] -10.2% | activity, negative = inhibition [3] 5.31% | Potency [4] > 20.6 µM
